Screening data: PubChem, National Center for Advancing Translational Sciences (NCATS)
Pol iota inh – inhibitors of human DNA polymerase iota; Q9UNA4; Pol iota fluorescent replication assay, 10 min; Potency, µM (titrated, usually from 115 µM), inactives show at the top dose activity, negative = inhibition, usual class: inhibitors; 390,000 compounds, 1% hits; note: potency is the fitted concentration of half-maximal effect
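Fluorescent replication assay read twice, at 0 min and 10 min after adding 50 nM (final) substrate. Enzyme (10 nM) and compounds were first incubated 15 min at room temperature; enzyme-free buffer wells were negative controls.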
POLB inh – DNA polymerase beta (human) inhibition; 340,000 compounds, 1.3% hits; AID 485314; Pol beta primer extension/strand displacement, fluorescence kinetic; Potency, µM (titrated, usually from 114 µM), inactives show at the highest dose activity change, negative = inhibition, usual class: inhibitors; note: potency is the fitted concentration of half-maximal effect; % is set by controls: 0 for no effect and ±100 for the full control effect
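10 nM enzyme + cpd, 15 min RT; start with substrate 50 nM final; read 0 min and after 10 min RT. Corrected, normalized data; 4-parameter Hill curve fit.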
WRN inhibitor – WRN helicase (human) inhibition. 360,000 compounds, 0.46% hits. WRN helicase unwinding, fluorescent forked duplex, kinetic. Potency, µM (titrated, usually from 114 µM), for inactives: at the highest dose activity change, negative = inhibition, most hits filed as inhibitors; note: potency is the fitted concentration of half-maximal effect; % is set by controls: 0 for no effect and ±100 for the full control effect; nearly all actives have a fitted effect of over 55% in size
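Primary qHTS, 1536-well format. 20 nM WRN + compound, 15 min RT; start with 100 nM forked fluorophore/quencher duplex, 2 mM ATP (final); kinetic read ex 525/em 598 nm.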
Pol kappa inh – DNA polymerase kappa (human) inhibition; Q9UBT6; purified Pol kappa, fluorescent DNA synthesis assay, 10 min; AID 588579; 400,000 compounds, 0.53% hits; Potency, µM (highest dose often 107 µM), inactives show at the top dose activity, negative = inhibition, most hits filed as inhibitors; note: potency is the fitted concentration of half-maximal effect; % is set by controls: 0 for no effect and ±100 for the full control effect
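Enzyme at 10 nM met test compounds for 15 min at room temperature. Substrate addition (50 nM final) began the reaction, which was monitored by fluorescence at 0 and 10 min.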
PI5P4Ka inh – PI5P4K alpha (human) kinase inhibition | PI5P4Kalpha enzyme, ADP-Glo luminescence, 60 min; active compounds read low | 330,000 compounds, 1.2% hits | max response, %; active = max response of -50% or lower; inconclusive = between -30% and -50%; inactive = -30% or higher; note: value at the top dose of about 77 µM; % is set by controls: 0 for no effect and ±100 for the full control effect
Target sequence (P48426 whole entry, looked up): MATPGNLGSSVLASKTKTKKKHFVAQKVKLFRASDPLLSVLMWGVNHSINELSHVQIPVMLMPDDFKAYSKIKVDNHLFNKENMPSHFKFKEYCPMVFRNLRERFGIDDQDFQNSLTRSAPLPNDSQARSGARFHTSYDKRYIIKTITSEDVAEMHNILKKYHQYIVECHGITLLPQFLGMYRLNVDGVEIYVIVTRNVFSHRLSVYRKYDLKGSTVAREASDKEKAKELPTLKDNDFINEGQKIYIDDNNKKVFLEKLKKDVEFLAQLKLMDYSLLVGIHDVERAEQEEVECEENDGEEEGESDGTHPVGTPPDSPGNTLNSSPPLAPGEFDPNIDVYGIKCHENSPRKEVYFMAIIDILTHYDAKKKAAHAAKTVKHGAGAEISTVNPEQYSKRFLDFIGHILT
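ADP-Glo luminescence end-point read after a 60 min room-temperature kinase reaction of PI5P4Kalpha plus substrate, initiated with ATP at 5 microM final. Buffer: 0.038 M HEPES pH 7.4, EGTA, 0.1% CHAPS, 5% DMSO.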
POLH inh – inhibitors of human DNA polymerase eta; AID 588591; Q9Y253; Potency, µM (doses to about 114 µM), without a hit: at the highest dose activity change, negative = inhibition, hits mostly inhibitors; 390,000 compounds, 1.2% hits; recombinant Pol eta, fluorescent DNA replication assay; note: potency is the fitted concentration of half-maximal effect; % is set by controls: 0 for no effect and ±100 for the full control effect
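Pol eta at 10 nM preincubated with compounds 15 min at room temperature; reaction started with fluorescent substrate (50 nM final) and read kinetically at 0 and 10 min.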
* hit, by the source's call; u = inconclusive; x = no result shown; [ ] = remark or other dose. The list is not random: actives were taken first. Their share in the collection is about 2.8%. Unless noted, calls come from the whole dose curve; as a rule, active = well fitted curve in the direction sought with a large enough effect; inconclusive = small, poorly fitted or top-dose-only effect, or another doubt; inactive = no such curve, though single readings can be large; an effect the other way counts as inactive or inconclusive.

SMILES	Pol iota inh	POLB inh	WRN inhibitor	Pol kappa inh	PI5P4Ka inh	POLH inh
O=C(Cc1ccc(S(=O)(=O)N2CCCC2)s1)N1CCOCC1	u	44.7µM*	-7.5%[57.1 µM]	-13.4%	4.1	u
O=c1[nH]c2ccc(NS(=O)(=O)c3ccc(F)cc3)cc2s1	-0.5%	u	x	-5.8%[60.1 µM]	x	-1.7%
Cc1nc(Nc2cnc(/C=C/c3cc(C(=O)Nc4cccc(C(F)(F)F)c4)ccc3C)cn2)cc(N2CCNCC2)n1	-5.9%	39.8µM*	u	-5.4%	u	39.8µM*
COc1ccc2c(c1)Cc1sc(NC(=O)c3ccc(Cl)cc3)nc1-2	22.4µM*	0.1%	x	u	x	-9.6%
Cc1cc(SCC(=O)NCc2ccccc2Cl)nc(=O)[nH]1	22.1%	15.3%	x	-3.9%[60.1 µM]	x	u
COC(=O)C1=C(C)Nc2[nH]c(=S)[nH]c(=O)c2C1c1ccc(O)cc1 (centres undefined)	10.7%	22.3%	-2.7%	-8.2%	-24.5	-17.0%
Cc1c(NC(=O)c2ccc3c(c2)C(=O)N(Cc2ccco2)C3=O)cccc1C(=O)O	u	u	-13.5%[11.6 µM]	u	-11.9	31.6µM*
COc1ccc(-c2ccc3c(c2)S(=O)(=O)c2cccc(C(=O)NC[C@@H]4CCCO4)c2C3=O)cc1OC	u	x	-13.5%	-9.6%	-9.3	28.2µM*
COc1ccc(NS(=O)(=O)c2ccc(C)c(C(=O)O)c2)cc1	u	44.7µM*	-6.4%[11.6 µM]	-9.5%	x	79.4µM*
O=C(/C=C/c1ccccc1Cl)NC1CCS(=O)(=O)C1 (centres undefined)	-10.7%	-1.5%	u	-2.8%	-68.9*	-15.8%
O=C(Nc1cccc(C(=O)O)c1)/C(=C\c1ccco1)NC(=O)c1ccccc1Cl	u	1.7%	0.3%[11.6 µM]	35.5µM*	u	-13.5%
Cc1ccc(NC(=O)CSc2nc(-c3ccco3)nc3cc(=O)[nH]n23)cc1C	u	39.8µM*	x	u	x	u
O=C1/C(=C/c2ccccn2)SC(=S)N1c1ccc(O)cc1	-19.7%	4.6%	-4.8%	-4.0%	-2.0	-3.7%
O=C(NCC(c1ccc(Cl)cc1)N1CCCCC1)c1ccccc1 (centres undefined)	9.4%	11.8%	x	-5.3%	x	-16.5%
Cc1oc2ncnc(N3CCCCC3)c2c1C(=O)Nc1cccc(Cl)c1C	17.3%	-12.5%	x	-10.0%	x	-3.4%
CSc1cccc(NC(=O)/C=C/c2ccco2)c1	u	31.6µM*	-11.4%[11.6 µM]	u	-58.1*	79.4µM*
Cc1cc(C)c(S(=O)(=O)N2CCN(CCN3C(=O)c4cccc5cccc(c45)C3=O)CC2)cc1[N+](=O)[O-]	x	1.6%	x	x	x	x
Cc1cccc(NC(=O)c2sc3nc(N)c(C#N)cc3c2N)c1	7.8%	-8.7%	-22.1%	-20.2%	-50.7*	-9.7%
O=C(NCCc1ccccc1)c1cc2ncc(Br)cn2n1	u	39.8µM*	-23.8%	-13.9%	u	u
CCOC1=C2[C@H](c3ccccc3Cl)N(S(=O)(=O)c3ccc(C)cc3)C[C@H]2C(C#N)(C#N)C(C#N)(C#N)C1	x	x	-14.3%	x	-62.3*	x
CCc1ccccc1NC(=O)c1ccc(F)c(S(=O)(=O)N2CCN(c3ccccc3OC)CC2)c1	14.2%	25.7%	x	-13.6%[60.1 µM]	x	-15.8%
CCOC(=O)CNC(=O)Nc1nnc(-c2ccc(OCC)cc2)o1	28.5%	79.4µM*	-0.9%	-5.2%	-3.2	7.0%
CCN(CC)c1cc(C)c2cc(NC(=O)/C=C/c3ccc(C)cc3)ccc2n1	-3.1%	16.2%	x	-0.7%	x	-13.8%
CCc1nnc(NS(=O)(=O)c2ccc(NC(=S)NC(=O)/C=C/c3ccccc3)cc2)s1	u	-8.7%	u	-21.1%	u	70.8µM*
O=C(O)C1Cc2ccccc2CN1S(=O)(=O)c1ccccc1 (centres undefined)	54.8%	-8.9%	-14.7%[11.6 µM]	-7.6%	1.2	79.4µM*
SMILES	Pol iota inh	POLB inh	WRN inhibitor	Pol kappa inh	PI5P4Ka inh	POLH inh
CCCCN=Cc1c(C)[nH]n(-c2ccccc2)c1=S	8.2%	-0.2%	9.8%	-1.3%	-4.3	-18.0%
Cc1ccc(OCCSc2nc3ccccc3n2CC(=O)NC(C)C)cc1	3.1%	14.8%	x	8.7%	x	-11.3%
O=C(Cn1c(=O)n(Cc2ccco2)c(=O)c2c3c(sc21)CCCCC3)c1ccccc1	u	10µM*	u	-35.5%	x	u
Cc1ccc(-n2nc3cc(C)c(NC(=S)NC(=O)/C=C/c4ccco4)cc3n2)cc1	6.0%	50.1µM*	-6.8%	-8.0%	-19.9	u
CN(C)c1ccc(C(=C2C=CC(=[N+](C)C)C=C2)c2ccc(N(C)C)cc2)cc1	-7.4%	x	x	u	x	x
CC(C)CCNC(=O)N1CCN(S(=O)(=O)c2ccc3c(ccn3C)c2)CC1	11.1%	1.4%	x	-7.7%[60.1 µM]	x	-9.5%
CCCCN1CC(O)=C(c2nc(-c3ccc(Br)cc3)cs2)C1=N	14.2%	5.01µM*	-9.3%	1.1%	-1.6	u
COc1ccc(NC(=O)CN(c2ccc([N+](=O)[O-])cc2)S(=O)(=O)c2ccccc2)cc1	5.4%	0.112µM*	0.3%	-5.4%	6.4	-16.8%
Oc1ccc(/C=N/N(Cc2ccccc2)c2ccccc2)c(O)c1O	38.6%	6.31µM*	u	-37.7%	-76.2*	-25.5%
COc1cc2nc(N3CCOCC3)nc(NC3CCN(C)CC3)c2cc1OC	-6.6%	x	x	-16.9%	x	x
Cc1ccc(CNC(=O)CN(c2ccc(C(C)C)cc2)S(=O)(=O)c2c(C)n[nH]c2C)cc1	-11.1%	-16.5%	x	-26.5%	x	-25.7%
COc1cc(OC)c2c(C)c(CC(=O)NCc3ccccc3OC)c(=O)oc2c1	3.0%	-10.8%	x	-4.8%	x	28.2µM*
CCOc1cccc(=O)c2c(C)n(C)c(C)c12	22.4µM*	u	-23.7%	u	x	u
Nc1ccc(/C=C/c2cccc3cccnc23)cc1	11.7%	x	x	-9.4%	x	x
Cc1ccc(S(=O)(=O)Nc2ccc3c(c2)CCCN3C(=O)c2cccs2)cc1	-1.6%	-2.5%	x	3.3%[60.1 µM]	x	-14.9%
O=C(/C=C/c1ccco1)NC(=S)Nc1cccc(-c2nc3ccccc3o2)c1	u	28.2µM*	50.1µM*	79.4µM*	-64.4*	31.6µM*
COc1ccc(CCNC(=O)c2c(C)oc3ncn(C)c(=O)c23)c(OC)c1	30.0%	3.0%	x	-3.6%	x	-7.1%
CCOc1cc(/C=C2\SC(=S)N(NS(=O)(=O)c3ccc(C)cc3)C2=O)ccc1O	u	x	50.1µM*	u	-58.7*	u
CC12C(=O)N(c3nccs3)C(=O)C1C1C=CC2C1 (centres undefined)	89.1µM*	31.6µM*	-33.7%	-27.5%	-28.8	28.2µM*
CCc1ccc(-n2c(SCc3cccc(F)c3)nc3[nH]ncc3c2=O)cc1	-12.5%	-1.1%	x	-17.8%[60.1 µM]	x	u
CCOc1ccc(NC(=O)CSc2cc(C)c3ccccc3n2)cc1	10.3%	18.4%	x	0.4%[60.1 µM]	x	-1.8%
